Screening data (PubChem BioAssay)
HGIII-sPLA2 inh – human group III sPLA2 inhibitors, primary screen, biochemical, QFRET, BODIPY PC-A2 liposome substrate | QFRET BODIPY PC-A2 liposome hydrolysis, fluorescence | inhibition, % at 12.2 µM | 0.56% of 370,000 active | AID 743126, 2013;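 active means inhibition above mean plus 3 SD of compounds lying within the high and low control bounds, cut at about 19% in these data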;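 further: 0% = median of test compound wells and 100% = no enzyme DMSO wells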
PLC-gamma1 inh – PLC-gamma1 enzyme inhibitors, primary screen, biochemical, fluorescence, purified enzyme | fluorogenic substrate | inhibition, % at 12.2 µM | 0.84% of 370,000 active | AID 720700, 2013; in the data active means inhibition above about 9.5%
PLC-beta3 inh – human PLC-beta3 inhibitors, primary screen, biochemical, fluorescence; 1-phosphatidylinositol 4,5-bisphosphate phosphodiesterase beta-3 (Homo sapiens), Q01970; AID 720704, 2013; inhibition, % at 12.2 µM; Purified PLC-beta3, fluorogenic substrate; 0.18% of 370,000 active; in the data active means inhibition above about 11%;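 further: 0% = median of compound wells on plate and 100% = full blocker control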
KLK7 zymogen act – proKLK7 zymogen activators, primary screen, biochemical, fluorescence intensity; 0.9% of 370,000 active; activation, % at 7 µM; purified proKLK7, EDANS-DABCYL substrate fluorescence; 100% is mature enzyme control, 0% vehicle; Kallikrein-7 (Homo sapiens), P49862;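 active means activation above the mean of all tested compounds plus 3 SD, computed per campaign excluding outliers beyond control limits, cut at about 13% in these data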
Target sequence (P49862 whole entry, looked up): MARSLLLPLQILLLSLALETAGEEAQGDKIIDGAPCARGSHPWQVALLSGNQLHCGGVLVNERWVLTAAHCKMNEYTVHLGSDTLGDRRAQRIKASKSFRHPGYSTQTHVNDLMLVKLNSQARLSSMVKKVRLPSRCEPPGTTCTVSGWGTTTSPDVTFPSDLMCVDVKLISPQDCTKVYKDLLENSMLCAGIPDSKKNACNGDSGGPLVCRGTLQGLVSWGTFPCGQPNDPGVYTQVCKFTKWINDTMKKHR
ADAM10 inh – human ADAM10 inhibitors, primary screen, biochemical, QFRET, HTS; inhibition, % at 7 µM; recombinant ADAM10, EDANS/DABCYL FRET peptide cleavage, 3 h; 0.62% of 370,000 active; AID 720582, 2013; Disintegrin and metalloproteinase domain-containing protein 10 (Homo sapiens), O14672;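 active means inhibition above a per-campaign cutoff equal to the mean of compounds falling between control-based bounds plus 3 SD, cut at about 20% in these data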;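 further: 0% = DMSO wells while the 100% control is not disclosed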
ADAM17 inh – ADAM17 inhibitors, primary screen, biochemical, QFRET. Disintegrin and metalloproteinase domain-containing protein 17 (Homo sapiens), P78536. recombinant ADAM17, EDANS/DABCYL FRET peptide cleavage. inhibition, % at 6.95 µM. 0.83% of 370,000 active. AID 720648, 2013;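 active means inhibition above the mean of compounds lying between control limits plus 3 SD, set per campaign, cut at about 8.5% in these data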;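 further: 0% = DMSO-only wells as the low control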
ADAM10 confirm – human ADAM10 inhibitors, confirmation, biochemical, QFRET, triplicate; 1% of 2,100 active; AID 743208, 2013; shares compounds with ADAM10 inh; ADAM10 QFRET peptide cleavage, EDANS fluorescence; inhibition, % at 6.95 µM;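 active means inhibition above about 20% chosen separately for each screening run, limit read from the data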;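 further: 0% = DMSO wells and 100% = marimastat wells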
ADAM17 ctr – ADAM17 inhibitors, counter-screen for ADAM10 exosite inhibitor project, biochemical, QFRET, high throughput; shares compounds with ADAM10 inh; ADAM17 QFRET peptide cleavage, EDANS fluorescence; inhibition, % at 6.95 µM; 0.5% of 2,100 active; AID 743214, 2013;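 active means mean triplicate inhibition above the solvent-only control wells' mean plus 3 SD, cut at about 12% in these data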;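 further: 0% = DMSO wells and 100% = marimastat wells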
Starred values were filed as active, the others as inactive; i = inactive; . = not tested or not shown. The list is not random: actives were taken first. Their share in the collection is about 3.4%.

SMILES | HGIII-sPLA2 inh | PLC-gamma1 inh | PLC-beta3 inh | KLK7 zymogen act | ADAM10 inh | ADAM17 inh | ADAM10 confirm | ADAM17 ctr
Cc1ccc(C)c(OCCC(=O)OCC(=O)Nc2ccc(C)c(S(=O)(=O)N3CCCCC3)c2)c1 | -38 | 0 | 3 | 0 | 27* | -11 | 9 | 3
NS(=O)(=O)c1ccc(CCNc2nn3c(-c4cccc(OC(F)(F)F)c4)cnc3s2)cc1 | -77 | 0 | 3 | 0 | 21* | 6 | 5 | 1
CCOc1ccc(-c2[nH]ncc2Oc2ccccc2OCC)c(O)c1 | -60 | 1 | 2 | 0 | 26* | 7 | 8 | 2
CSc1ccc(Cn2c(C)c(C(=O)NCc3ccc(Cl)c(Cl)c3)sc2=O)cc1 | -15 | 3 | 3 | 0 | 21* | 8 | 10 | 4
CCC(C(=O)Oc1c(C(C)C)cccc1C(C)C)c1ccccc1 (stereo unspecified) | 3 | -1 | 1 | 1 | 79* | 5 | -1 | 0
Cc1cc(S(=O)(=O)N(Cc2ccc(C(C)C)cc2)CC2CCCO2)ccc1-n1cnnn1 (stereo unspecified) | -12 | 0 | 7 | 0 | 24* | 5 | 5 | 1
C[C@H](NC(=O)N1CCn2c1nc1ccccc12)C(=O)NCc1ccc(F)cc1 | 0 | -1 | -1 | -1 | -11 | 0 | . | .
C[C@H](CO)N1C[C@H](C)[C@@H](CN(C)S(=O)(=O)c2cccs2)Oc2ccc(NC(=O)NC3CCCCC3)cc2C1=O | -8 | -1 | -1 | 0 | 0 | -2 | . | .
CC(C)(C)OC(=O)N1CCC2CCN(S(=O)(=O)c3ccccc3)CC21 (stereo unspecified) | 3 | 2 | 1 | 0 | -10 | -5 | . | .
CCOc1ccccc1NC(=O)CSc1nc(=O)n(CCCN2CCOCC2)c2c1CCC2 | 13 | 1 | -2 | -1 | -15 | -5 | . | .
O=C(NNc1ccccc1)C(=O)NNS(=O)(=O)c1ccc(CCCl)cc1 | 5 | 2 | -41 | 0 | 35* | 11* | 13 | 1
C=CCn1c(COc2ccccc2)nnc1SCC(=O)Nc1ccc(Oc2ccccc2)cc1 | -13 | -2 | -1 | 0 | 21* | 6 | 3 | 0
c1ccc(Nc2ccc(NCCc3c[nH]c4ccccc34)cc2)cc1 | 17 | -65 | -79 | 0 | -25 | -9 | . | .
S=c1[nH]nc(-c2cc(-c3ccsc3)n[nH]2)n1-c1cccc2ccccc12 | -15 | -2 | -2 | -1 | 23* | 1 | 3 | 2
C=C(C)Cn1c2ccc(NC(=S)NCc3ccccc3F)cc2c(=O)n1C | 4 | -334 | -414 | -1 | i | -350 | . | .
CCC(=O)OCC(=O)[C@@]1(OC(=O)CC)[C@@H](C)C[C@H]2[C@@H]3CCC4=CC(=O)C=C[C@]4(C)[C@@]3(Cl)[C@@H](O)C[C@@]21C | -29 | 3 | 2 | 0 | 21* | 6 | 1 | 0
COC(=O)[C@H]1C[C@]2(C/C=C(\C)CCC=C(C)C)c3ccccc3N[C@H]2N1 | 1 | 0 | -1 | . | 6 | 0 | . | .
Cc1ccc(Oc2nnc(-c3ccccc3)cc2C#N)cc1 | -1 | 3 | 2 | -1 | 3 | -2 | . | .
COc1cc(NS(=O)(=O)c2csc(C(N)=O)c2)cc(OC)c1 | 1 | 0 | -9 | -1 | -4 | -2 | . | .
COCCCNC(=O)C[C@H]1C[C@@]2(C(=O)OC)C(=C[C@H](COCc3ccccc3)O[C@@H]2C)N(Cc2ccco2)C1=O | 2 | -1 | 0 | 0 | 1 | -4 | . | .
Cc1cccc(N=Nc2c(C)nn(-c3ccccc3)c2N)c1C | 13 | 6 | 7 | 0 | 23* | 6 | 7 | 3
